# Screening results: PubChem BioAssay, National Center for Advancing Translational Sciences (NCATS)
# G9a block = qHTS Assay for Inhibitors of Histone Lysine Methyltransferase G9a; 8.8% of 350,000 active; AID 504332, 2011; G9a H3K9 monomethylation, AlphaScreen, 2 h; Potency, µM (series often up to 102 µM), without a hit: top-dose activity, negative = inhibition, actives largely listed as inhibitors; note: potency is the fitted concentration of half-maximal effect; % is set by controls: 0 for no effect and ±100 for the full control effect; nearly all actives have a fitted effect of over 75% in size
# Target sequence (Q96KQ7 913-1193 limits assumed): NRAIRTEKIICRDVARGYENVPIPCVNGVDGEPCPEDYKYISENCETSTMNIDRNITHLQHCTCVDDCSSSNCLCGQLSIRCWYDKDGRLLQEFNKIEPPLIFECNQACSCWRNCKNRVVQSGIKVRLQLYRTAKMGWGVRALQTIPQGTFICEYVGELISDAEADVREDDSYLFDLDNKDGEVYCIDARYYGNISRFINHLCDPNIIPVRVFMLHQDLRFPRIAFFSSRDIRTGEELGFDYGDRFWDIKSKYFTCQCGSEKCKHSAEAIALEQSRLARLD
#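 G9a (20 nM) was preincubated 15 min with compound, then reacted 2 h at room temperature with 500 nM biotin-H3K9 peptide and 20 µM SAM. Monomethyl-H3K9 detected by AlphaScreen using anti-H3K9me1 antibody.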
# JMJD2A Tudor = qHTS Assay for Inhibitors of JMJD2A-Tudor Domain | 4.4% of 390,000 active | Lysine-specific demethylase 4A (Homo sapiens), O75164 | AlphaScreen JMJD2A-Tudor / H3K4me3 peptide binding | AID 504339, 2011 | Potency, µM (series often up to 114 µM), for the others: at the top dose activity change, negative = inhibition, actives largely listed as inhibitors; note: potency is the fitted concentration of half-maximal effect; % is set by controls: 0 for no effect and ±100 for the full control effect; nearly all actives have a fitted effect of over 50% in size
# PLK1 PBD block = qHTS for Inhibitors of PLK1-PDB (polo-like kinase 1 - polo-box domain): Primary Screen | Plk1 PBD binding of FITC phosphopeptide, fluorescence polarization | 2.8% of 360,000 active | Potency, µM, for the others: max response, negative = inhibition, usual class: inhibitors | Serine/threonine-protein kinase PLK1 (Homo sapiens), P53350; note: potency is the fitted concentration of half-maximal effect; series mostly up to about 57 µM; % is set by controls: 0 for no effect and ±100 for the full control effect; nearly all actives have a fitted effect of over 65% in size
# Sfp inh = qHTS Assay for Inhibitors of Bacillus subtilis Sfp phosphopantetheinyl transferase (PPTase); Potency, µM, for the others: largest response in the series, negative = inhibition, actives largely listed as inhibitors; 3.5% of 310,000 active; AID 1490, 2009; Biochemical Sfp PPTase activity, qHTS; 4'-phosphopantetheinyl transferase ffp (Bacillus subtilis), Q9F4F7;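 note: the enzyme is Sfp with the accession as filed and its product quenches rhodamine fluorescence; potency is the fitted concentration of half-maximal effect; 0% = enzyme reaction without inhibitor and -100% = no enzyme wells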
#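 With Hepes-Na pH 7.6 buffer containing 10 mM MgCl2, Sfp (15 nM) modified BHQ-2-YbbR (12.5 uM) using rhodamine-CoA (5 uM). Two reads 30 minutes apart at 525/598 nm yielded each well's rate.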
# HP1b binding inh = HTS for Inhibitors of HP1-beta Chromodomain Interactions with Methylated Histone Tails; AlphaScreen HP1-beta / biotin-H3K9me3 peptide binding; Potency, µM (titrated, usually from 114 µM), without a hit: top-dose activity change, negative = inhibition, actives largely listed as inhibitors; 0.56% of 390,000 active; note: potency is the fitted concentration of half-maximal effect; nearly all actives have a fitted effect of over 70% in size
# Target sequence (P83916 whole entry, looked up): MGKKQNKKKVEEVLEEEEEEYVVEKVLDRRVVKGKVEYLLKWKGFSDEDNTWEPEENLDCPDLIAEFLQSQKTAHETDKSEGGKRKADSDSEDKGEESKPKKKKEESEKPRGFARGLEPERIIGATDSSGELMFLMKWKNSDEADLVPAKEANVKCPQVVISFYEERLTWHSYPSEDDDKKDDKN
#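 Compound inhibition of the preformed complex between 50 nM HP1-beta and 50 nM biotinylated H3K9me3 peptide was read by AlphaScreen. Buffer was PBS pH 7.4 with 0.01% Tween-20. Incubations ran 30 min at room temperature, with 10 ug/mL donor/acceptor beads.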
# BAZ2B inh = qHTS Assay for Inhibitors of BAZ2B | Potency, µM (series often up to 114 µM), inactives show at the highest dose activity change, negative = inhibition, most hits filed as inhibitors | 4.4% of 360,000 active | Bromodomain adjacent to zinc finger domain protein 2B (Homo sapiens), Q9UIF8 | AID 504333, 2011 | AlphaScreen BAZ2B-H3K14Ac peptide displacement; note: potency is the fitted concentration of half-maximal effect; % is set by controls: 0 for no effect and ±100 for the full control effect; nearly all actives have a fitted effect of over 60% in size
#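 AlphaScreen luminescence quantifies BAZ2B engagement of H3K14Ac peptide; the protein and biotinylated peptide are both at 50 nM final, buffer PBS pH 7.4 with 0.01% Tween-20, all steps at room temperature.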
# 12-hLO cuvette = Cuvette-Based Assay for Inhibitors of 12-hLO (12-human lipoxygenase): 8HQ Series - Round 1. purified 12-hLO, cuvette UV 234 nm product formation. 60% of 35 active. AID 2163, 2009. shares compounds with BAZ2B inh. Potency, µM, actives largely listed as inhibitors;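 active = compounds that slowed 12-hLO product formation enough to yield a measured IC50 potency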
# JMJD2E inh-1 = Inhibitors of Human Jumonji Domain Containing 2E (JMJD2E): 8HQs - Round 1 | Potency, µM (series often up to 57 µM), without a hit: top-dose activity, negative = inhibition, actives largely listed as inhibitors | JMJD2E demethylase, FDH-coupled NADH fluorescence | AID 493212, 2011 | 89% of 130 active | shares compounds with BAZ2B inh
# JMJD2E inh-2 = Confirmation qHTS Assay for Inhibitors of Human Jumonji Domain Containing 2E (JMJD2E); shares compounds with JMJD2A Tudor; Recombinant JMJD2E, FDH-coupled NADH fluorescence (FDH is formaldehyde dehydrogenase); Potency, µM (top dose mostly 56.8 µM), for the others: top-dose activity change, negative = inhibition, most hits filed as inhibitors; 93% of 140 active
# FDH inh = Counterscreen for JMJD2E Inhibitors: qHTS Assay for Inhibitors of Formaldehyde Dehydrogenase (FDH) | shares compounds with JMJD2A Tudor | FDH enzyme assay, NADH fluorescence kinetic | 10% of 140 active | Potency, µM (top dose mostly 56.7 µM), for inactives: at the highest dose activity, negative = inhibition, hits mostly inhibitors | AID 2680, 2010
# JMJD2E MALDI inh = MALDI-TOF-MS Assay for Inhibitors of Human Jumonji Domain Containing 2E (JMJD2E) | 90% of 45 active | AID 2688, 2010 | shares compounds with JMJD2A Tudor | Potency, µM, hits mostly inhibitors | recombinant JMJD2E demethylation, MALDI-TOF-MS;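 active = compounds whose IC50 for blocking JMJD2E demethylation is below 100 µM; inconclusive = dose dependent effect but IC50 above 100 µM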
# Numbers without * were called inactive; ? = inconclusive; nt = no result shown; [ ] = another dose, or the depositor's remark. In the library only some 12% were active in any assay of this set; here they are far more common. Unless noted, calls come from the whole dose curve; as a rule, active = well fitted curve in the direction sought with a large enough effect; inconclusive = small, poorly fitted or top-dose-only effect, or another doubt; inactive = no such curve, though single readings can be large; an effect the other way counts as inactive or inconclusive.
SMILES,G9a block,JMJD2A Tudor,PLK1 PBD block,Sfp inh,HP1b binding inh,BAZ2B inh,JMJD2E inh-1,JMJD2E inh-2,FDH inh,others
Clc1ccc(OCCCN2CCc3ccccc3C2)c(Br)c1,-129%,16%,0%,1%,92%,26%,nt,nt,nt,
CC(C)C1Oc2ccccc2N(CC(=O)NC2CCCCC2)C1=O (stereo unspecified),15%,6%,0%,15%,17%,-3%,nt,nt,nt,
Oc1c(CNc2ccccc2)cc(COCc2ccccc2)c2cccnc12,-36%[12.7 µM],-17%,nt,nt,21%,50µM*,11µM*,7.9µM*,-9%,
Cc1ccc(NCc2ccccc2O)cc1,-6%[2.33 µM],?,3%,-4%,-4%,?,nt,nt,nt,
Oc1cc(NCCN2CCOCC2)cc2cccnc12,?,22µM*,nt,nt,22%,2.8µM*,?,18µM*,-27%,JMJD2E MALDI inh=26*
Cc1ccc(C)c(S(=O)(=O)NCCc2csc(-c3ccc(Cl)cc3)n2)c1,15%[59 µM],4%,nt,nt,24%[57 µM],30%,nt,nt,nt,
COc1ccc(NC(=O)N2c3ccccc3C(C)=CC2(C)C)cc1,?,-24%[57.1 µM],-21%,7%,-16%,-32%,nt,nt,nt,
COC(=O)c1ccc(OC(C)=O)c2ncccc12,nt,nt,nt,nt,nt,nt,13µM*,14µM*,-18%,
CCC(=O)NC(c1ccc(C)s1)c1cc(Cl)c2cccnc2c1O (stereo unspecified),nt,-23%,nt,nt,nt,nt,-6%,10µM*,-9%,12-hLO cuvette=3.5µM*
Oc1cccc2cc(Nc3ccccc3)cnc12,nt,nt,nt,nt,nt,nt,10µM*,10µM*,-18%,
CSCc1ccc(C(=O)N2CCC(N3CCC(C(=O)NC(C)C)CC3)CC2)o1,nt,-12%,-7%,4%,14%,0%,nt,nt,nt,
Cc1cccc(NC(=O)CNC(=O)CN2C(=O)NC(C)(CCC(C)C)C2=O)c1C (stereo unspecified),nt,2%,0%,nt,51%,nt,nt,nt,nt,
Cc1ccnc(NCc2cc(C)ccc2O)c1,-90%,-6%,-2%,-9%,30%,-7%,nt,nt,nt,
